# Reference: PubChem BioAssay (NCI)
# This is part of a sample that, as a whole, favours compounds with a hit. Of some 79,000 tested, about 15% had one in any assay. Values without a mark were called inactive. The source made the active and inactive calls. Rule as the data show it: active = growth inhibition above about 70%; inactive = the rest.
# Columns and labels:
# [1] = NCI Yeast Anticancer Drug Screen. Data for the rad50 strain (AID 155);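 also: 0% = growth of vehicle-only cultures of the same strain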; settings: S. cerevisiae rad50 strain growth inhibition; at 50.0 µM; hits give high values
# Outline: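 Yeast carrying a defined DNA repair defect were exposed to test compounds, and growth was compared with vehicle-treated controls to give percent inhibition.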
# [2] = NCI Yeast Anticancer Drug Screen. Data for the mec2-1 strain (AID 157); settings: S. cerevisiae mec2-1 strain, at 50.0 µM, hits give high values
# Outline: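 mec2-1 yeast strain, carrying an alteration in DNA damage repair or cell cycle control, was exposed to compounds; growth inhibition was measured relative to vehicle-treated controls.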
# [3] = NCI Yeast Anticancer Drug Screen. Data for the sgs1 mgt1 strain (AID 161);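 also: 0% = growth of cultures given vehicle only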; settings: S. cerevisiae sgs1 mgt1 strain, at 50.0 µM, hits give high values
# Outline: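 Compounds are added to genetically altered yeast, and growth is compared with cultures given vehicle alone to give percent inhibition.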
# [4] = NCI Yeast Anticancer Drug Screen. Data for the cln2 rad14 strain (AID 165);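 also: 0% = growth equal to vehicle treated cultures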; settings: S. cerevisiae cln2 rad14 strain, at 50.0 µM, hits give high values
# Outline: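 Yeast carrying cln2 and rad14 alterations (cell cycle control and DNA damage repair) were exposed to compounds. Growth inhibition was measured against vehicle-treated controls.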
# [5] = NCI Yeast Anticancer Drug Screen. Data for the bub3 strain (AID 167); settings: S. cerevisiae bub3 mutant strain, at 50.0 µM, hits give high values
# Outline: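 Compounds were applied to a genetically altered yeast strain carrying a cell-cycle control defect. Growth inhibition was scored against vehicle-treated controls.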
# [6] = NCI Yeast Anticancer Drug Screen. Data for the mlh1 rad18 strain (AID 175); settings: S. cerevisiae mlh1 rad18 strain growth inhibition; at 50.0 µM; hits give high values
# Outline: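 Growth inhibition of the yeast strain was measured after compound exposure and expressed relative to vehicle-treated controls. The strain carries defined defects in DNA damage repair.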
SMILES,growth inhibition [1],growth inhibition [2],growth inhibition [3],growth inhibition [4],growth inhibition [5],growth inhibition [6]
Cc1noc(C)c1CCCOC1COc2ccccc2OCCOCCOc2ccccc2OC1,-4.7%,-7.15%,-5.8%,-21.1%,-9.15%,-5.25%
O=c1cc(-c2ccccc2)oc2c1ccc1c(O)cccc12,11.1%,-2.5%,-6.9%,21.5%,31.9%,8.95%
C=CCN(CC=C)P(=O)(N(CC=C)CC=C)N(CC=C)CC=C,22.3%,8.9%,16.4%,0.15%,17.6%,21.4%
CC(NC(=O)NC(C)(C)C)NC(=O)C(N)CC(=O)O (stereo not drawn),-51.8%,-20.1%,-25.4%,19.4%,12.7%,-20.4%
CCCn1c(SCC)c2ccccc2c1-c1nc(F)nc(F)n1,-11.8%,-21.8%,-6.75%,18.9%,-20.7%,4.1%
Cc1cc(C)c2ccc(NC(=O)CCC(=O)O)nc2n1,-15.1%,-32.5%,7.45%,10.7%,-27.4%,-13.4%
CN1C(=O)CCSC1=S,3.55%,-12.1%,-4.7%,-18.6%,14.4%,-2.05%
O=C(Oc1cccc2ccccc12)c1ccccc1,-10.4%,15.6%,-5.2%,-76.2%,6.25%,-9.45%
CCOC(=O)C(C(=O)OCC)=c1sc(=C(C(=O)OCC)C(=O)OCC)s1,20.2%,7.8%,17.1%,5.05%,-2.5%,9.3%
Nc1nc(N)c2c(n1)NCN(OCCOc1ccc(Cl)cc1Cl)C2,1.1%,3%,9.15%,-26.8%,-14.8%,9.8%
CCCC(=O)OC1C=C2N3C(=O)C4CC56C(=CC(OC(C)=O)C7OC75)N4C(=O)C3CC26C2OC12 (stereo not drawn),83.3% (active),84.2% (active),89.7% (active),78.8% (active),76.3% (active),85.2% (active)
CC(C)CNC(=S)N/N=C/c1ccc(C(C)C)cc1,-19.6%,-13.4%,-8.4%,-46.2%,-13.1%,-28.1%
CN(C)c1ccc2c(c1)Cc1cc(NC(=O)CCC(=O)O)ccc1-2,8.7%,6.4%,19.4%,-1.6%,8.85%,14.3%
N#CCCc1ccnc2ccccc12,1.7%,-6.4%,1.25%,-43%,-3.8%,-14.8%
COC(=O)C1=CO[C@@H](O)[C@@H]2C(C)OC(=O)C[C@H]12 (stereo partly drawn),-8.5%,-28.3%,-6.9%,3.2%,-10.8%,-15.2%
CN(C)/C(=N/C(=O)Nc1ccccc1)SCc1ccccc1,-10.5%,-3.9%,0.45%,-32%,-9.1%,-1.2%
CCCCCCCCCC(=O)OCC1OC(n2cc(F)c(=O)[nH]c2=O)C(NC(=O)OCc2ccccc2)C(OC(=O)CCCCCCCCC)C1O (stereo not drawn),-5.9%,-10.2%,-11.8%,6.9%,-0.35%,-21%
O=[N+]([O-])c1ccc(-c2nc3ccncc3[nH]2)cc1,-22.6%,-7.4%,-15.2%,-21.6%,-6.85%,-12.6%
O=C(OCC(Cl)(Cl)Cl)N1[C@@H]2C=C[C@@H](N1C(=O)OCC(Cl)(Cl)Cl)[C@@]13CCCCC21O3 (stereo partly drawn),-55.7%,5.15%,0.45%,1.8%,-4.95%,1.65%

SMILES,growth inhibition [1],growth inhibition [2],growth inhibition [3],growth inhibition [4],growth inhibition [5],growth inhibition [6]
COc1ccc(NC(C)c2ccncc2)cc1 (stereo not drawn),-17.8%,-16%,-29%,-9.95%,-9.9%,-46%
C=CCNC(=O)c1ccccc1OCC(=O)O,-12.7%,-37.3%,-8.75%,-8.1%,-29.1%,1.4%
CC1(C)COC2(CC(C)(C)OC2(C)C)OC1,-1.45%,0.8%,-6%,-40.8%,-7.25%,14.8%
CCOC(=O)C(c1ccccc1)N(CCCN(CC)CC)c1ccccc1 (stereo not drawn),-10.8%,-3.25%,1.6%,-9.1%,5.15%,0.45%
NCc1ccccc1F,-10.2%,-23.9%,12.3%,13.7%,-6.75%,4.15%
CCCCCC(N)C(=O)O (stereo not drawn),1.7%,6%,-14.5%,-22.1%,-2.35%,-17.9%
CN(C)S(=O)(=O)c1nc2nc[nH]c(=O)c2[nH]1,-3.2%,-20.4%,-3.8%,-15.9%,-8.55%,-22.9%
NC(Cc1cccnn1)C(=O)O (stereo not drawn),-29.2%,-22.8%,-29.2%,-58.9%,-25.4%,-5.25%
Cc1cc(C)nc(Nc2nc3ccc([N+](=O)[O-])cc3[nH]2)n1,0.5%,-5.3%,5.5%,-7.4%,-5.05%,-4.85%
NCc1ccc(Cl)cc1,8.65%,-2.65%,11.4%,25.8%,-2.2%,14.2%
CCOC1(OCC)C([N+](=O)[O-])=CC(=[N+]([O-])O)C=C1[N+](=O)[O-],3.8%,-4.1%,-7.15%,3.75%,-8.8%,-21.2%
CCc1ccc2c(c1)CCC(=O)O2,0.5%,-15.2%,-4.8%,-23.7%,-13.9%,-7.65%
O=C(CO)c1ccccc1,-11.9%,10.3%,-3.8%,25.6%,4%,19.6%
Brc1cccc(-c2nnc(-c3ccc4ccccc4c3)o2)c1,-5.85%,-29.5%,6%,11.4%,-9%,-2.25%
CONS(=O)c1ccc(Cl)cc1 (stereo not drawn),10.8%,28.2%,6.35%,-27.2%,4.95%,11%
CN(/N=C\c1ccc2ccccc2c1)C1=NCCN1,5.65%,0.25%,-14.8%,-63%,4.1%,-12.1%
CCOC(=O)CNC=O,33.5%,-6.1%,-2.7%,26.4%,-1.8%,8.55%
COC(=O)CCC(=O)CC(=O)C(=O)Nc1c(Cl)cc([N+](=O)[O-])cc1Cl,11.4%,-17.1%,0.5%,24.1%,-4.5%,3.8%
O=C(Nc1ccc(S(=O)(=O)NC2CCCCC2)cc1)OC(c1ccccc1)c1ccccc1,21.6%,-0.75%,18.2%,13.8%,-6.15%,1.45%
